The full list was thinned out, with hits kept by preference.
TTR transcr act: TTR transcription activators in neuroblastoma reporter cells, primary screen, cell-based, luminescence, SH-SY5Y, TTR promoter Gaussia luciferase; 92,000 compounds, 1.3% hits; activation, % at 16.7 µM; AID 1117267, 2014; 100% = recombinant luciferase protein wells;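 active means activation above the mean of all tested compounds plus 3 SD, cut at about 9.5% in these data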;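 further: cells exposed to compounds for one day before reading; 0% = median of all test compound wells on the plate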
TTR inh HuH7: TTR promoter reporter inhibitors in hepatoma cells, counter-screen for TTR transcription activator project, cell-based, luminescence, HuH7 hepatoma. shares compounds with TTR transcr act. HuH7 TTR promoter-Gaussia luciferase reporter. inhibition, % at 16.7 µM. 1,100 compounds, 4% hits;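 active means average inhibition above the solvent-only control wells' mean plus 3 SD, cut at about 15% in these data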;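 further: 0% = cells with DMSO only and 100% = cells with inhibitor control FD; inhibitors lower well luminescence so higher value means more inhibition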
TTR up confirm: TTR transcription activators, retest, confirmation, cell-based, luminescence, SH-SY5Y, triplicate | shares compounds with TTR transcr act | 1,100 tested, under 10 active | SHSY5Y TTR promoter Gaussia luciferase; 100% = purified Lucia enzyme wells, no cells | activation, % at 16.7 µM;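 active means mean activation above a set limit taken from the earlier primary screen, cut at about 11% in these data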;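 further: 0% = DMSO-treated cells and 100% = recombinant Lucia luciferase without cells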
* hit, by the source's call.

SMILES	TTR transcr act	others
CN(CCc1ccccc1)C(=O)c1cccc(NC(=O)Cc2cccc(NC(=O)C3CCN(C(=O)C4CC4)CC3)c2)c1	0.1
CCC/C(=N\NC(=O)c1ccccc1C)c1ccccc1	10.3*	TTR inh HuH7=3.5;TTR up confirm=-1.4
COC(=O)[C@H](Cc1ccccc1)N1CC=CS1(=O)=O	1.5
O=C(COC(=O)c1cc(=O)[nH]c2ccccc12)NC1CCCCC1	12.2*	TTR inh HuH7=-11.5;TTR up confirm=-0.3
Cc1cc(Cl)nc2c(C(C)C)cccc12	17.2*	TTR inh HuH7=-10.5;TTR up confirm=-0.8
CCOC(=O)C1(Cc2ccccc2)CCN(Cc2cn[nH]c2-c2ccccc2)CC1	-1.2
COc1cc2c(cc1OC)C(c1cccnc1)CC(=O)N2 (stereo not given)	0.0
COc1ccc(C2CC3CN(C4CCCCC4)C(=O)C3N2C)cc1 (stereo not given)	-0.7
Cc1ccc(Nc2ccc([N+](=O)[O-])cn2)cc1Cl	0.9
COC(=O)[C@]1(CC(C)C)N[C@H](c2ccc(-c3ccc(F)cc3)c(OC)c2)[C@@H]2C(=O)N(C)C(=O)[C@@H]21	12.6*	TTR inh HuH7=-10.6;TTR up confirm=0.2
Cn1nc(CC(=O)NC2CCCCCC2)c2ccccc2c1=O	1.4
O=C(CN1CCN(Cc2ccc3c(c2)OCO3)CC1)Nc1ccc(F)cc1	1.4
CCN(CC(=O)NC(C)C)Cc1nc2sc3c(c2c(=O)[nH]1)CCC3	13.0*	TTR inh HuH7=-19.8;TTR up confirm=-0.5
COC(=O)[C@]12C[C@H](CC(=O)NCC34CC5CC(CC(C5)C3)C4)C(=O)N(Cc3cccc4ccccc34)C1=C[C@H](C(C)C)O[C@@H]2C1CC1	-1.3
CC1=C(C(=O)OCc2ccccc2)C(c2ccccc2Cl)NC(=O)N1C (stereo not given)	2.4
O=C(O)CC/C(=N/NC(=O)c1cccs1)c1ccccc1	-0.7
O=[N+]([O-])c1ccc2nc(CNc3nc(N4CCOCC4)nc4c3ncn4-c3ccsc3)[nH]c2c1	1.9
O=S1(=O)c2ccc(N3CC[C@H](O)C3)cc2OCCCN1C1CC1	3.1
CCCCCCCCN1C(=O)[C@@H](CC(=O)N2CCSCC2)C[C@@]2(C(=O)OC)C1=C[C@H](C(C)C)O[C@@H]2C1CC1	-1.3
CCCCCn1c(=S)[nH]c2cc(C(=O)N3CCCC3)ccc2c1=O	10.2*	TTR inh HuH7=2.4;TTR up confirm=1.6
CCCCCC(=O)NC1CCCCN(Cc2ccccc2C)C1=O (stereo not given)	1.5
COc1ccc(-c2noc(-c3ccoc3C)n2)cc1OC	0.4
O=S(=O)(c1ccc(CN2CCOCCOCCN(Cc3ccc(S(=O)(=O)C(F)(F)F)cc3)CCOCC2)cc1)C(F)(F)F	-1.8
CC1(C)CC2CN(Cc3ccccc3)S(=O)(=O)N2C1 (stereo not given)	-0.3
CN(C)c1cccc(-c2ccnc(N3CCC(C(N)=O)CC3)n2)c1	-1.6
SMILES	TTR transcr act	others
O=C1C(C23CC4CC(CC(C4)C2)C3)C(=O)N(c2ccccc2)N1c1ccccc1	51.3*	TTR inh HuH7=1.6;TTR up confirm=-0.2
COc1cc2c(cc1OC)C(c1cccc(F)c1)CC(=O)N2 (stereo not given)	18.1*	TTR inh HuH7=1.5;TTR up confirm=-0.3
O=C(Nc1ccc(F)cc1)Nc1c(-c2ccc(C(F)(F)F)cc2)nc2ncccn12	-3.1
Cc1cc(NC(=O)C(C)SCC(=O)OC(C)C(=O)Nc2cccc(C#N)c2)no1 (stereo not given)	-0.2
CCCCOCCCNC(=O)C[C@@H]1C(=O)N(CCc2ccc(Cl)cc2)C2=CCCCC[C@]21C(=O)OC	1.6
O=C(NC1CCN(Cc2ccccc2)CC1)c1ccccc1OCc1ccccc1	-3.2
O=C(NC1CCCCN(Cc2ccc(Cl)cc2)C1=O)c1ccccc1 (stereo not given)	-0.9
O=C(Nc1ccccc1)OC[C@@H]1CSCCS(=O)(=O)N1	3.1
C#CCOCCOCCOCCNc1nc(N2CCOCC2)nc(N2CCN(C(=O)[C@H](CCC(=O)O)n3cc(C(N)CC(C)C)nn3)CC2)n1 (stereo not given in full)	0.1
COc1cccc(CNC(=O)N2CCN(S(=O)(=O)c3ccc(Cl)cc3)CC2)c1	2.1
CCC(=O)Nc1ccc(Cl)cc1C(=O)c1ccc[nH]1	-0.3
O=C(NCc1ccc(F)cc1)c1cc(S(=O)(=O)N2CCCCC2)c[nH]1	-1.6
COc1cc(/C=C/C(=O)OCC(=O)NCCC2=CCCCC2)cc(OC)c1OC	10.2*	TTR inh HuH7=-13.6;TTR up confirm=-0.3
Cc1ccccc1CN1CCCCC(NC(=O)C2CCC2)C1=O (stereo not given)	0.4
O=C1/C(=C/c2ccncc2)CCC/C1=C\c1ccncc1	-6.0
O=C1CCC[C@H]2C[C@H](NCc3ccc(Cl)cc3)CC[C@]23CCCN13	-0.4
Cc1cc(NC(=O)CCOc2ccc(F)cc2)no1	3.5
O=C(CN1C(=O)NC(CCc2ccccc2)C1=O)N1CCCCCC1 (stereo not given)	0.7
C[C@H]1[C@H](NC(=O)c2ccc(Cl)c(C(F)(F)F)c2)CC[C@@]23CCCN2C(=O)CCC[C@@H]13	-1.4
C[C@H]1COc2cc(Br)ccc2S(=O)(=O)N1Cc1cn(CC2CCCCC2)nn1	0.5
CCc1ccc(-c2cc3c(=O)n(CC(=O)NCCN4CCCCC4C)nc(C)n3n2)cc1 (stereo not given)	4.7
COc1ccc(/C=C/C(=O)OCc2csc(-c3ccccc3)n2)cc1OC	-1.2
CCCC[C@H]1C2CC(OC(=O)Nc3ccc(C(F)(F)F)cc3)C(C2)[C@H]2CCCCN21 (stereo not given in full)	0.8
Cc1ccccc1-n1c(SCC(=O)Nc2ccccc2)nc2nc3c(cc2c1=O)CCCC3	12.9*	TTR inh HuH7=-15.0;TTR up confirm=-1.0
COC(=O)[C@]12C[C@H](CC(=O)NCc3cccc4ccccc34)C(=O)N(CCc3ccc(OC)c(OC)c3)C1=C[C@H](C(C)C)O[C@@H]2C1CC1	0.1
SMILES	TTR transcr act	others
O=C(Cc1cccc(C(F)(F)F)c1)NCc1ccc(Cl)cc1	0.6
C[C@H]1CN([C@@H](C)CO)C(=O)CCCn2cc(nn2)CO[C@@H]1CN(C)S(=O)(=O)c1cn(C)cn1	-0.3
COC(=O)C[C@H]1CC[C@@H]2[C@H](COc3ccc(NC(=O)NCc4ccccc4)cc3C(=O)N2C)O1	4.7
CO[C@H]([C@H](C)/C=C/N(C)C=O)[C@@H](C)C(=O)CC[C@H](C)[C@H](O)[C@H](C)[C@H]1OC(=O)/C=C/C(C)=C/C[C@H](O)C[C@@H]2C=CC[C@@H](C[C@H](OC)[C@@]3(CO3)[C@@H](OC)C[C@@H](OC)[C@@H]1C)O2	-0.6
O=C(CC1SC(=O)NC1=O)Nc1ccc(Cl)cc1 (stereo not given)	12.2*	TTR inh HuH7=6.6;TTR up confirm=-0.2
CCCCOCCCNC(=O)C[C@H]1C[C@@]2(C(=O)OC)C(=C[C@H](C3CCCC3)O[C@@H]2C)N(Cc2cccc3ccccc23)C1=O	-1.1
CC1(C)CC(=O)C(C=NCCN2CCN(C(=O)CCl)CC2)=C(O)C1	11.8*	TTR inh HuH7=1.9;TTR up confirm=-1.6
CCOC(=O)[C@@]12CCCC=C1N(CCc1ccc(Cl)cc1)C(=O)[C@H]2CC(=O)N1CCSCC1	-0.5
COc1ccc(C(=O)C(C)C(C)=O)c(OCc2ccccc2)c1OC (stereo not given)	14.0*	TTR inh HuH7=-19.8;TTR up confirm=-0.6

Screens as filed in PubChem.
